From PubChem BioAssay
KDM4E inh: blocks human JMJD2E demethylase activity; Potency, µM (doses to about 57.1 µM), inactives show at the highest dose activity change, negative = inhibition, hits mostly inhibitors; AID 2147; 230,000 compounds, 1.6% hits; JMJD2E catalytic domain, FDH-coupled NADH fluorescence (FDH is formaldehyde dehydrogenase); B2RXH2;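 further: 0% = wells with enzyme and -100% = buffer wells without enzyme; nearly all actives have a fitted effect of over 50% in size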
HPGD block: inhibitors of human 15-hydroxyprostaglandin dehydrogenase (HPGD) | P15428 | purified HPGD, NADH fluorescence kinetic, PGE2 substrate | Potency, µM, for inactives: top-dose activity change, negative = inhibition, usual class: inhibitors | 150,000 compounds, 4.3% hits; further: on the % scale 0 is the no-effect control and ±100 the full control effect
Target sequence (P15428 whole entry, looked up): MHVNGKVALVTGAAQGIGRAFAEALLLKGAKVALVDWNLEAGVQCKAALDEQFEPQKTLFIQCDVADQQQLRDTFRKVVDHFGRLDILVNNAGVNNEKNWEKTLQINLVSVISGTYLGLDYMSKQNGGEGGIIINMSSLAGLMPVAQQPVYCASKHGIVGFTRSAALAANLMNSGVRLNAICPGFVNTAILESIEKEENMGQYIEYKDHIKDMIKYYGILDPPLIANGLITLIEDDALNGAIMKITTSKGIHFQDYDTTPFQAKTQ
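NADH formation kinetics: reaction with 30 uM PGE2 and 1 mM NAD+ (final), 20 nM enzyme, Tris-HCl pH 8 with Tween 20, after 15 min compound preincubation at room temperature. Fluorescence change, last versus first of five reads.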
HTT cytoprotect: cytoprotection in Huntington HTT-Q103 PC12 cell model; PC12 HTT-Q103 induced, cytoprotection, ATP luminescence, 40 h; Potency, µM (top dose mostly 56.4 µM), without a hit: cytoprotection (ATP increase), usual class: activators; 230,000 compounds, 0.14% hits; active means well fitted curve in the direction sought with a large enough effect; inconclusive means small, poorly fitted or top-dose-only effect, or another doubt; inactive means no such curve, though single readings can be large; an effect the other way counts as inactive or inconclusive; further: % of control where 0% means no effect; nearly all actives have a fitted effect of over 45% in size
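PC12 cells stably carrying ecdysone-inducible Htt exon 1 (Q103)–GFP were induced with 100 nM tebufenozide (final) alongside library compounds in a dose series. Cytoprotection was scored as retained ATP by ATPlite luminescence.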
ALDH1A1 inh: ALDH1A1 (human) enzyme inhibition; Potency, µM (doses to about 75.3 µM), without a hit: top-dose activity, negative = inhibition, hits mostly inhibitors; AID 1030; 220,000 compounds, 7.3% hits; P00352; Purified ALDH1A1, NADH fluorescence, propionaldehyde substrate;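 further: plate controls were no enzyme wells and a reference inhibitor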
HTT aggregate: mutant huntingtin aggregation inhibition | PC12 HttQ103-GFP aggregates, Acumen cytometry, 40 h | Potency, µM (highest dose often 46.1 µM), without a hit: top-dose activity change, negative = inhibition, most hits filed as inhibitors | 220,000 compounds, 1.1% hits | AID 1688; active means well fitted curve in the direction sought with a large enough effect; inconclusive means small, poorly fitted or top-dose-only effect, or another doubt; inactive means no such curve, though single readings can be large; an effect the other way counts as inactive or inconclusive; further: on the % scale 0 is the no-effect control and ±100 the full control effect; nearly all actives have a fitted effect of over 60% in size
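Steps: seed 1500 PC12 HTTQ103-GFP cells/well; add tebufenozide, 100 nM final; add compound titration; add ATPLite reagent; quantify GFP aggregates by laser scanning cytometry.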
Lamin A splicing: modulators of lamin A splicing | HeLa LMNA splicing GFP/RFP minigene ratio, 48 h | Potency, µM (series often up to 46.1 µM), inactives show at the top dose ratio change, negative = inhibition, hits mostly inhibitors | 200,000 compounds, 0.01% hits | AID 1487; active means well fitted inhibition curve with a large enough effect in the signal ratio, with a control signal flat, not every such curve was filed as active; inconclusive means small, poorly fitted or top-dose-only effect, or effect the other way, or a change in a side signal; the % refers to the signal ratio; further: on the % scale 0 is the no-effect control and ±100 the full control effect
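Read-out is the ratio of GFP to DsRed2 object intensity, acquired by 488 nm laser-scanning cytometry on HeLa lamin A-EGFP minigene reporter cells. Compound incubation 48 hrs at 37 °C in Opti-MEM with 2% FBS; DMSO 0.5% final.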
Active calls of the source: *; ? = inconclusive; · = no result given; [ ] = another dose, or the depositor's remark. An excerpt weighted towards active compounds, which were near 9.2% of everything screened. Unless noted, the call rests on the fitted dose curve; in most records, active means well fitted inhibition curve with a large enough effect (not every such curve was filed as active); inconclusive means small, poorly fitted or top-dose-only effect, or another doubt; inactive means no such curve, though single readings can be large or run the other way. Potency means the concentration at half of the fitted maximal effect.

SMILES	KDM4E inh	HPGD block	HTT cytoprotect	ALDH1A1 inh	HTT aggregate	Lamin A splicing
COc1ccc(CCNC(=O)CCCN2C(=O)c3ccccc3C2=O)cc1	-2%	·	13%[10 µM]	14µM*	25%	·
CCCN(/C=N/c1sc2c(c1C#N)CCCCC2)CCC	-1%	-16%	-11%	?	-27%	9%
CCCNC(=O)c1c(N)n(-c2ccc3c(c2)OCO3)c2nc3ccccc3nc12	-30%	-20%	-25%	-12%	3%	6%
CCOc1ccc(NC(=O)c2ccc(NCC(=O)N3CCCCCC3)cc2)cc1	-6%	·	-3%[10 µM]	6.3µM*	-2%	16%[46 µM]
CN1CCN(CN2C(=O)C3C4C=CC(C3C2=O)C2C3C(=O)N(CN5CCN(C)CC5)C(=O)C3C42)CC1 (centres undefined)	·	-3%	-8%[10 µM]	-12%[13.5 µM]	·	·
O=C(CCSc1ccccc1)OCn1nnc2ccccc2c1=O	-3%	·	-7%	-9%	3%	·
O=C1/C(=C/c2ccc(C(=O)O)cc2)CCC/C1=C\c1ccc(C(=O)O)cc1	13%	20µM*	·	-1%	?	19%
Fc1ccc(-c2noc3ncnc(NCc4ccc(Cl)cc4)c23)cc1	·	·	·	·	·	5%[46 µM]
Cc1nc2c(oc3ccc(Cl)cc32)c(=O)[nH]1	-11%	·	1%[10 µM]	·	-29%[9.22 µM]	·
COc1ccc(N2CCN(Cc3cc(OC)c(O)c([N+](=O)[O-])c3)CC2)cc1	22µM*	2%	·	?	22%	5%
CCCC(=O)NC(c1cccs1)c1cc([N+](=O)[O-])c2cccnc2c1O (centres undefined)	10µM*	-20%	8%[10 µM]	0%	11µM*	?
COc1ccc(-n2c(COc3ccc4c(c3)OCO4)nnc2SCC(=O)O)cc1	-8%	·	1%[10 µM]	2.5µM*	9%	·
CCCNC(=O)c1ccc2c(c1)ncn2-c1ccccc1OC	-9%	18µM*	0%[1.9 µM]	2%	-18%	-13%
COc1ccc(C[C@H]2COC(=O)[C@@H]2Cc2ccc(OC3OC(CO)C(O)C(O)C3O)c(OC)c2)cc1OC (some centres undefined)	2%	-8%	·	-1%	-9%	?
COC(=O)c1sccc1NC(=S)N1CCN(c2ccccc2)CC1	-1%	-5%	15%[10 µM]	5%	-8%	?
Cc1ccc(-c2cc(NC(=O)CCl)n(-c3ccccc3)n2)cc1	-21%	-10%	-93%	0.5µM*	?	?
O=C1CC(NCc2ccc3c(c2)OCO3)C(=O)N1CCc1ccccc1 (centres undefined)	6%	-19%	-8%	14µM*	4%	7%
C=CCN1C(=O)C(CC(=O)Nc2ccc(C)cc2)SC1=Nc1c(C)n(C)n(-c2ccccc2)c1=O (centres undefined)	-2%	-5%	-6%	2%	30%	-4%
N#Cc1ccc(NC(=O)CCc2ccc(S(=O)(=O)N3CCOCC3)cc2)cc1	-1%	-13%	-16%	?	16%[9.22 µM]	-7%
COc1cc(/C=C2\SC(=S)N(c3cccnc3)C2=O)ccc1O	8%	·	2%[10 µM]	·	5%[9.22 µM]	·
COc1cccc(C(c2sc3nc(-c4ccco4)nn3c2O)N2CCC3(CC2)OCCO3)c1 (centres undefined)	·	·	·	·	·	6%[46 µM]
Cc1occc1C(=O)NCc1ccccc1	-5%	-21%	-4%	-2%	0%	-4%
CC(C)C[C@@H](CC(=O)N[C@H](CC(=O)N[C@@H]1CCNC[C@H]1C(=O)N[C@H](CC(=O)N[C@@H](CCC(=O)O)CC(=O)O)CC(C)C)C(C)C)NC(=O)[C@@H]1CNCC[C@H]1N	-5%	-9%	1%[1.9 µM]	-5%	·	·
c1ccc(N2CCN(c3cnc4ccccc4n3)CC2)cc1	-6%	22µM*	-76%	?	?	0%
O=C(OCn1nnc2ccccc2c1=O)C1CCCCC1	-21%	11µM*	-16%[10 µM]	16µM*	-8%	8%
O=C(CN1CCC(c2nc3ccccc3s2)CC1)NCc1cccs1	-6%	?	-47%	6.3µM*	9%	?
